# Cruzain inh noDet – qHTS Assay for Promiscuous and Specific Inhibitors of Cruzain (without detergent); Cruzipain (Trypanosoma cruzi), P25779; purified cruzain, Z-FR-AMC fluorescence, no detergent; Potency, µM, for inactives: max response, negative = inhibition, actives largely listed as inhibitors; 2.3% of 200,000 active; AID 1476, 2009;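 further: plate controls were enzyme without inhibitor for no effect and buffer without enzyme for full effect; nearly all actives have a fitted effect of over 40% in size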
#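 Detergent-free condition (0.00005% Triton X-100) in acetate buffer pH 5.5 with DTT. 1.5 nM enzyme and compound were pre-mixed 15 min, then 2 uM Z-FR-AMC substrate added; reaction progress from fluorescence change between first and third reads (60 s).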
# Cruzain inh Det – qHTS Assay for Promiscuous and Specific Inhibitors of Cruzain (with detergent). purified cruzain, Z-FR-AMC fluorescence, 0.01% Triton. Potency, µM, for the others: max response, negative = inhibition, usual class: inhibitors. 0.43% of 200,000 active. AID 1478, 2009;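 further: plate controls were neutral wells for no effect and buffer without enzyme for full effect; nearly all actives have a fitted effect of over 40% in size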
#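 15 min RT preincubation of 1.5 nM cruzain with compound, then 2 uM Z-FR-AMC added; kinetic AMC fluorescence, 60 s delta. Triton X-100 0.01%, pH 5.5.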
# Papain inh – qHTS Assay for Inhibitors of Papain: Counterscreen for Cruzain Assay. shares compounds with Cruzain inh Det. purified papain, Z-FR-AMC fluorescence cleavage. Potency, µM, for the others: max response, negative = inhibition, most hits filed as inhibitors. 41% of 410 active. AID 2161, 2009;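 further: 0% = no-compound wells and -100% = no-enzyme wells; nearly all actives have a fitted effect of over 35% in size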
# Target sequence (P00784 whole entry, looked up): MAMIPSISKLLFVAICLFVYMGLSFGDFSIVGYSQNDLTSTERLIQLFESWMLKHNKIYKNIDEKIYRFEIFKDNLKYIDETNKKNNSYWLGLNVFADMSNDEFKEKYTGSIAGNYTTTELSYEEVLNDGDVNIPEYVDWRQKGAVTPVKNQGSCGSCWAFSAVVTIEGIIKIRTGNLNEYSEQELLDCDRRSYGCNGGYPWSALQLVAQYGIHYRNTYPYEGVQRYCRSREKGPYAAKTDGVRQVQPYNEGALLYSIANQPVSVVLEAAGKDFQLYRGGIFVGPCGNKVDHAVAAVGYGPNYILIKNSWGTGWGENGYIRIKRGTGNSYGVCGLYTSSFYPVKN
# Active calls of the source: *; ? = inconclusive; . = no result shown. Shown are actives, neighbours in structure and some others; about 2.4% of the full set was active somewhere. The call rests on the fitted dose curve; in most records, active means well fitted curve in the direction sought with a large enough effect; inconclusive means small, poorly fitted or top-dose-only effect, or another doubt; inactive means no such curve, though single readings can be large; an effect the other way counts as inactive or inconclusive. Potency means the concentration at half of the fitted maximal effect.
SMILES,Cruzain inh noDet,Cruzain inh Det,Papain inh
COc1ccc(C)cc1NC(=O)C1CCN(S(=O)(=O)c2cc(Br)cc3c2N(C(C)=O)CC3)CC1,-8%,-3%,.
Cc1ccc2[nH]c(=O)c(CN(Cc3cccs3)Cc3nnnn3Cc3ccco3)cc2c1,.,.,-13%
CCOc1ccc(/C=C2/SC(=S)N(n3c(C)ccc3C)C2=O)cc1,-41%,-6%,.
COc1cc(-c2nn3c(-c4cc(-c5ccccc5)n[nH]4)nnc3s2)cc(OC)c1OC,.,.,-2%
COc1cccc(C(=O)Nc2ccccc2-c2nnc(-c3cccc(OC)c3)o2)c1,-12%,-3%,.
CCCNC(=O)c1cc(-c2ccco2)on1,-15%,-3%,.
COc1cccc(CNC(=O)Cn2c(SCC(=O)Nc3ccc(F)cc3)nc3ccccc32)c1,-9%,7%,.
CC1=C(C(=O)N2CCN(c3ccccc3)CC2)C2(CCCCC2)OC1=O,7%,0%,.
COc1ccccc1-c1nn2c(-c3cc(C)[nH]n3)nnc2s1,.,.,5%
CCCn1c2ccc(F)cc2c2nnc(SCCN(CC)CC)nc21,4µM*,4.5µM*,25µM*
O=C(N/N=C/c1cccnc1)c1cc2c(ccc3ccccc32)o1,4%,-22%,.
CC(C)c1ccc(N2C(=O)CSC23C(=O)N(C)c2ccccc23)cc1 (stereo not given),-9%,-4%,.
COc1ccc2c(C)c(CCC(=O)NCCc3ccccc3OC)c(=O)oc2c1,-6%,-3%,.
Oc1[nH]c2ccccc2c1N=NC(=S)NCCc1ccccc1,1%,-11%,.
Cc1ccccc1OCCCn1c(CCNC(=O)C2CCCCC2)nc2ccccc21,3%,3.2µM*,-19%
COC(=O)c1cc2sc(C)cc2n1CC(=O)Nc1ccc(C)cc1Cl,-2%,-2%,.
CCOc1cc(/C=C/c2cc(C(=O)O)c3ccccc3n2)ccc1O,-10%,-10%,.
O=C(Cn1c(=O)oc2cc(S(=O)(=O)N3CCCCCC3)ccc21)NC1CCCCCCC1,20µM*,-9%,12%
COC(=O)CNC(=O)[C@@]1(C)C=C[C@@H](Cc2ccccc2)N1C(=O)OC,-8%,-2%,.
COc1cc(OC)cc(C(=O)Nc2ccc3c(c2)N(C2CCCC2)C(=O)c2ccccc2S3)c1,7%,4%,.
COc1cccc(C(=O)Nc2nc3ccc(S(=O)(=O)N4CCCC4)cc3s2)c1,-6%,-9%,.
CCc1ccc2[nH]c(=O)c(CN(Cc3ccccc3)Cc3nnnn3C(C)(C)C)cc2c1,.,.,-26%
Cc1csc(N/N=C/c2ccc(O)c([N+](=O)[O-])c2)n1,7.9µM*,7.1µM*,-47%
O=C(COC(=O)CNC(=O)C1CCCCC1)NC1CC1,.,.,25µM*
Nc1nnc(SCC(=O)c2ccccc2)s1,-10%,2%,.
SMILES,Cruzain inh noDet,Cruzain inh Det,Papain inh
COc1cc(C(=O)COC(=O)CNC(=O)C2CCCCC2)cc(OC)c1OC,2.5µM*,2.2µM*,-28%
CC(C)CC(C(=O)OCC(=O)Nc1ncc(Cl)cc1Cl)N1C(=O)c2ccccc2C1=O (stereo not given),?,-21%,.
N#Cc1ccc(-c2cccnc2)nc1SCC(=O)Nc1sc2c(c1C#N)CCC2,-1%,3%,.
CC1(C)Cc2c(C#N)c(N3CCN(C(=O)c4ccco4)CC3)nc(Cc3ccccc3)c2CO1,14%,-1%,.
Cc1ccccc1OCCCCn1c(CCNC(=O)C2CCCCC2)nc2ccccc21,.,.,11µM*
CC(C)CNC(=O)C(=O)Nc1c2c(nn1-c1ccc(Cl)cc1)CSC2,?,1%,.
CCNc1nc(C#N)nc(N2CCCCC2)n1,.,.,2.5µM*
O=C(NCc1ccco1)c1ccc2nc3sc4c(c3c(=O)n2c1)CCCC4,22%,10µM*,25µM*
N.N.N.N.N.N.N.N.N.N.N.N.N.N.O.O.[Cl-].[Cl-].[Cl-].[Cl-].[Cl-].[Cl-].[Ru].[Ru].[Ru],-10%,-6%,.
Cc1ccc(CN2CCC(CNC(=O)Nc3c(C)cccc3C)C2)cc1 (stereo not given),-8%,4%,.
CCC(=O)Nc1nonc1-c1nc2ccccc2n1Cc1ccccc1,1%,-9%,.
Cc1oc(=O)c(NC(=O)c2ccccc2)cc1C(=O)c1ccccc1,0.79µM*,3.2µM*,5%
COc1ccc(Br)cc1C1CC(=O)N2CN(C)CSC2=C1C#N (stereo not given),2%,-6%,.
CCC(C)c1ccccc1OCCn1c(CCNC(=O)C2CCCCC2)nc2ccccc21 (stereo not given),.,.,-11%
Cc1cc(C)n2nc(-c3cccnc3)nc2n1,5%,3%,.
Cc1nc2c(c(C)nn2C(C)(C)C)c(C)c1CCC(=O)Nc1ccc(Br)cc1Br,14%,-2%,.

# Screens: PubChem, National Center for Advancing Translational Sciences (NCATS)
